# Experiments:
# Assay in all cases: DAPPL (digital affinity profiling via proximity ligation, sequencing); 10 mM Tris-HCl pH 7.5, 50 mM NaCl, 1 mM DTT, 4% glycerol, room temperature, 30 min; GST-TFs on glutathione beads, 16-mer random dsDNA library, 0.1% formaldehyde crosslink after washing; high values mean tight binding
# FLI1 = target: T1, FLI1 (Homo sapiens, UniProt Q01543 1-452); conditions: protein: recombinant; tags: N-terminal GST; dsDNA, one strand shown
# T1 sequence: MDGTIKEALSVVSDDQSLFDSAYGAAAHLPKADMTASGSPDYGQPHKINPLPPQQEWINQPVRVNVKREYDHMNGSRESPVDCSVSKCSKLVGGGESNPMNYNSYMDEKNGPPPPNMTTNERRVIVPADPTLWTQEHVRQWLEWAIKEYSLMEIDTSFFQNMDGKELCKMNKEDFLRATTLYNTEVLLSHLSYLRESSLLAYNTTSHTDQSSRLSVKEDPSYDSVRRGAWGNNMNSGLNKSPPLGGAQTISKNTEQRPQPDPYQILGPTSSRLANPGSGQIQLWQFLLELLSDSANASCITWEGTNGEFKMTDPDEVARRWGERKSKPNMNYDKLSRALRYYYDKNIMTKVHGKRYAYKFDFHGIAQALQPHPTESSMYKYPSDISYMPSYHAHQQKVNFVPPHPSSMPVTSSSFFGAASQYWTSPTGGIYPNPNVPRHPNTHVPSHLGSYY
# Procedure, shortened: (§1)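 Binding signal is defined as a hexamer's read frequency for one factor over its frequency for the tag-only sample. To obtain reads, GST-fused human transcription factors were expressed in yeast, captured on glutathione beads, barcoded with DNA and pooled with that sample. Pools met 200 nmole of a 16-mer random double-stranded DNA library in Tris/NaCl/DTT/glycerol buffer for 30 min at room temperature before washing, 0.1% formaldehyde crosslinking, proximity ligation (BsaI/T4 ligase, 1 h, 37 °C), PCR and Illumina NextSeq500 sequencing.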
# ELK1 = target: T2, ELK1 (Homo sapiens, UniProt P19419 1-428); conditions: protein: recombinant; tags: N-terminal GST; dsDNA, one strand shown
# T2 sequence: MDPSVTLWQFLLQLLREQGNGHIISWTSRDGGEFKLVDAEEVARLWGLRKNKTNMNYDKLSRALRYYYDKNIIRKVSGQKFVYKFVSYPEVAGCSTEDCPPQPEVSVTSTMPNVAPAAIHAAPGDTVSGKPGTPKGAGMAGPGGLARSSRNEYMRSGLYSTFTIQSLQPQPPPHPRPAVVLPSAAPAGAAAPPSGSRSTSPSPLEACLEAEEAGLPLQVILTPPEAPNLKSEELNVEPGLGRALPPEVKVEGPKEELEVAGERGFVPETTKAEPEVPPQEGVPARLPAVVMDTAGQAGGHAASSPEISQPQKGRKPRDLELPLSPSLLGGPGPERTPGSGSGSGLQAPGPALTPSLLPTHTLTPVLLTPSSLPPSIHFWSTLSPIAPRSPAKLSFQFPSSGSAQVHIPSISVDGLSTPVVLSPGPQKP
# Procedure, shortened: as §1
# GABPA = target: T3, GABPA (Homo sapiens, UniProt Q06546 1-454); conditions: protein: recombinant; tags: N-terminal GST; dsDNA, one strand shown
# T3 sequence: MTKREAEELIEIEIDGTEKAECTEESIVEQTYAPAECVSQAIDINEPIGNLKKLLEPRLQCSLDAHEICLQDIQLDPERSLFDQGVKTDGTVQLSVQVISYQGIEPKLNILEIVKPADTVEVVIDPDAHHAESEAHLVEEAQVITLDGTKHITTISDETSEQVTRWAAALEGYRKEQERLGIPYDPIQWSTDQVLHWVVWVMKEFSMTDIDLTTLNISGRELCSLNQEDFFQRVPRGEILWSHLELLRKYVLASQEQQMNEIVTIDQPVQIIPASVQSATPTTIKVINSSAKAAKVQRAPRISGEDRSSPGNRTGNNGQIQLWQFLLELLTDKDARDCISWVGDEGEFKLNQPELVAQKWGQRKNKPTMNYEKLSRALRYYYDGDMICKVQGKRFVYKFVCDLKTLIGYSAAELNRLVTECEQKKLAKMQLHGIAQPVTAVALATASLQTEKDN
# Procedure, shortened: as §1
# ERG = target: T4, ERG (Homo sapiens, UniProt P11308 1-479); conditions: protein: recombinant; tags: N-terminal GST; dsDNA, one strand shown
# T4 sequence: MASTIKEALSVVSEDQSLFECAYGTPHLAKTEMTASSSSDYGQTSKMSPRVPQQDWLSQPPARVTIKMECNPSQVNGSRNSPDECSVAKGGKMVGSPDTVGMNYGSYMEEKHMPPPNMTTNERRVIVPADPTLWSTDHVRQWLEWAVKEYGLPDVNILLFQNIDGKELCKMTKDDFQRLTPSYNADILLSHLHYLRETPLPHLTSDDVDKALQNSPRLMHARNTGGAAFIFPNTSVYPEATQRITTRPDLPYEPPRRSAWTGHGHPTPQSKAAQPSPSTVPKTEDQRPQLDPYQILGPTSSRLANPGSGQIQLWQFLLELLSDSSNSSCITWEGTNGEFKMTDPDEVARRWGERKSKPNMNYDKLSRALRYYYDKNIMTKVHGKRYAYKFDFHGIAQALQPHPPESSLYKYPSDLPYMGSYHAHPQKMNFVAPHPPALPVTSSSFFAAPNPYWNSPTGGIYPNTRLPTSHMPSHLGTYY
# Procedure, shortened: as §1
# ELF1 = ELF1 (Homo sapiens, UniProt P32519 1-619); conditions: protein: recombinant; tags: N-terminal GST; dsDNA, one strand shown
# ELF1, sequence (P32519 whole entry): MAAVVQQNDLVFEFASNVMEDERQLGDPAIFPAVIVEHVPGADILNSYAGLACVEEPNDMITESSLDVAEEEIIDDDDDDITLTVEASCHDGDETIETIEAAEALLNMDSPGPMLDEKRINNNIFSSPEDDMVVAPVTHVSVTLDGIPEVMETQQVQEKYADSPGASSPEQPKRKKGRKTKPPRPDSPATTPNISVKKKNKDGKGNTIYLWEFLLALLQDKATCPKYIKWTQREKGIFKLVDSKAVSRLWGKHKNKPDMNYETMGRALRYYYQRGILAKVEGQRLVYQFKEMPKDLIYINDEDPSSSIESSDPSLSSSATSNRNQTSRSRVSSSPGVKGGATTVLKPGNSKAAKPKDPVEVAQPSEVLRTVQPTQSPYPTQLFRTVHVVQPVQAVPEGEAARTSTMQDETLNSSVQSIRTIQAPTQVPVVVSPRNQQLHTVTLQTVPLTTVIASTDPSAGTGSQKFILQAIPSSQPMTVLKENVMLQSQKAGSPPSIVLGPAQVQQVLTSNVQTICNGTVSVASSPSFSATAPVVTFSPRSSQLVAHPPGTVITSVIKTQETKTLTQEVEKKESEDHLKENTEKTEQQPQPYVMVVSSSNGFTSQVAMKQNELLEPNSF
# Procedure, shortened: as §1
# EHF = target: T5, EHF (Homo sapiens, UniProt Q9NZC4 1-300); conditions: protein: recombinant; tags: N-terminal GST; dsDNA, one strand shown
# T5 sequence: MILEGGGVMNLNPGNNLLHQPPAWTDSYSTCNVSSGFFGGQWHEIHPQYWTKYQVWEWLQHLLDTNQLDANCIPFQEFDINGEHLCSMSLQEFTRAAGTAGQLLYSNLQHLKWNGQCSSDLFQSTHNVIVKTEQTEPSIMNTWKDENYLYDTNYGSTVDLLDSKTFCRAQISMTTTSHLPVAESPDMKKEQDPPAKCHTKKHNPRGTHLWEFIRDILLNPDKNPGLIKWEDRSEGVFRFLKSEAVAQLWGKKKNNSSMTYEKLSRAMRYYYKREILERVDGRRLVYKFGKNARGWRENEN
# Procedure, shortened: as §1
# SPI1 = SPI1 (Homo sapiens, UniProt P17947 1-270); conditions: protein: recombinant; tags: N-terminal GST; dsDNA, one strand shown
# Procedure, shortened: as §1
# SPIB = SPIB (Homo sapiens, UniProt Q01892 1-262); conditions: protein: recombinant; tags: N-terminal GST; dsDNA, one strand shown
# SPIB, sequence (Q01892 whole entry): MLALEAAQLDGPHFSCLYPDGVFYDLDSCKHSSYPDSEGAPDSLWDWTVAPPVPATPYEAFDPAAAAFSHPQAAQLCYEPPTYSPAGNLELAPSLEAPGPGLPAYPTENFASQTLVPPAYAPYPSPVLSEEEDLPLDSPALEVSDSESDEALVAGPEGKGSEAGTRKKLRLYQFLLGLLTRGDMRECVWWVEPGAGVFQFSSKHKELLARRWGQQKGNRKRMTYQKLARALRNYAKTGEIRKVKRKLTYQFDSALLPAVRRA
# Procedure, shortened: as §1
# ELK3 = target: T6, ELK3 (Homo sapiens, UniProt P41970 1-407); conditions: protein: recombinant; tags: N-terminal GST; dsDNA, one strand shown
# T6 sequence: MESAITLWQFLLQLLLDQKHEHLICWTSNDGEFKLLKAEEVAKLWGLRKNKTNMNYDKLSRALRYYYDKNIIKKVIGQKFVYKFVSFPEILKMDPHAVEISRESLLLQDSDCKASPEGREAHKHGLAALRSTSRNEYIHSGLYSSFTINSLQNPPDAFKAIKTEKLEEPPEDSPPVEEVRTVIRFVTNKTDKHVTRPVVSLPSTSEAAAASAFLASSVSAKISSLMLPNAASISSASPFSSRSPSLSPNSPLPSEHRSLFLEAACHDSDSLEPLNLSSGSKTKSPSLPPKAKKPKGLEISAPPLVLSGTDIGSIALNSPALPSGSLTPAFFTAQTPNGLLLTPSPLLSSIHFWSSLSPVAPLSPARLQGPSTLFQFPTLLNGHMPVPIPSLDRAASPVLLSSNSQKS
# Procedure, shortened: as §1
# FEV = target: T7, FEV (Homo sapiens, UniProt Q99581 1-238); conditions: protein: recombinant; tags: N-terminal GST; dsDNA, one strand shown
# T7 sequence: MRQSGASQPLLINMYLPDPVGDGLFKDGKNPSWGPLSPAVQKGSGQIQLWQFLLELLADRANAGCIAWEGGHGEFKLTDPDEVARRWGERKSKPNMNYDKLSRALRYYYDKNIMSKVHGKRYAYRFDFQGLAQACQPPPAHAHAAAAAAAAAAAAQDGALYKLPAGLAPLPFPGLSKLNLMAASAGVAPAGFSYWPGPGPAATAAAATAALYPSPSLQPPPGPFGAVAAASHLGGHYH
# Procedure, shortened: as §1
# ETV5 = ETV5 (Homo sapiens, UniProt P41161 1-510); conditions: protein: recombinant; tags: N-terminal GST; dsDNA, one strand shown
# ETV5, sequence (P41161 whole entry): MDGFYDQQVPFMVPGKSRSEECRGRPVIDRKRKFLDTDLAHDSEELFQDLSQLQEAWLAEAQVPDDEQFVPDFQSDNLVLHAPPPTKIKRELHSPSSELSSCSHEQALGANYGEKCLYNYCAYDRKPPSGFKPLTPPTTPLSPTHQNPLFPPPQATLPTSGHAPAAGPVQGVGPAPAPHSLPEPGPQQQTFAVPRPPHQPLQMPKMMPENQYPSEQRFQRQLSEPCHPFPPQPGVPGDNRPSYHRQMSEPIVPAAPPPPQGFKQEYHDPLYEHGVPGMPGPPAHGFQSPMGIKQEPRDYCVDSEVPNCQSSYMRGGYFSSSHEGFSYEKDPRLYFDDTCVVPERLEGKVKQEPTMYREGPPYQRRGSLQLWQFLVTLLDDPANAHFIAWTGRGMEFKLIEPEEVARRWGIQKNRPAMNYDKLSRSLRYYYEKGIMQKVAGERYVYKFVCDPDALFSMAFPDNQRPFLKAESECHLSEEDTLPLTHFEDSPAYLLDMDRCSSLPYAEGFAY
# Procedure, shortened: as §1
# HSF1 = HSF1 (Homo sapiens, UniProt Q00613 1-529); conditions: protein: recombinant; tags: N-terminal GST; chain copies: 3; dsDNA, one strand shown
# HSF1, sequence (Q00613 whole entry): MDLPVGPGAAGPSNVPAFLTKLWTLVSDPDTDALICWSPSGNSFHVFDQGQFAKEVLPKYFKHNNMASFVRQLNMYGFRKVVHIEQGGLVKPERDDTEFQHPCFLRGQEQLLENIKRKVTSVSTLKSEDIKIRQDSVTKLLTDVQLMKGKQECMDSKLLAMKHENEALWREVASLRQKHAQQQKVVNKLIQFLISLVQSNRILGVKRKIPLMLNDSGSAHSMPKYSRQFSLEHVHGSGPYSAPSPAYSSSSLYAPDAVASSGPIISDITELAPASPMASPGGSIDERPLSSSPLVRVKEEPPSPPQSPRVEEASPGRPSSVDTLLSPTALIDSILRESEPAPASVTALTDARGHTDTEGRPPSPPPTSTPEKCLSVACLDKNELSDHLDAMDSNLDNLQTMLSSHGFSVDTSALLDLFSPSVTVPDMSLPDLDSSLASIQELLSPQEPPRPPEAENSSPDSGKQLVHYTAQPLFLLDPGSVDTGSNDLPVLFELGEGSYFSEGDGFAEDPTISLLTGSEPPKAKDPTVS
# Procedure, shortened: as §1
# SPIC = target: T8, SPIC (Homo sapiens, UniProt Q8N5J4 1-248); conditions: protein: recombinant; tags: N-terminal GST; dsDNA, one strand shown
# T8 sequence: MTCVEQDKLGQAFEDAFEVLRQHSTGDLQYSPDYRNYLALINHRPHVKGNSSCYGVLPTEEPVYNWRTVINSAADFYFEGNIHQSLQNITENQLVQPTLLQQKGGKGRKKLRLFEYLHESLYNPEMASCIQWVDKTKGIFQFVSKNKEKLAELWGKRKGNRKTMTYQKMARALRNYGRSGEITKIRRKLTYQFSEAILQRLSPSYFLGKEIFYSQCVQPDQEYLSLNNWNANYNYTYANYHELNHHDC
# Procedure, shortened: as §1
# ELF4 = ELF4 (Homo sapiens, UniProt Q99607 1-663); conditions: protein: recombinant; tags: N-terminal GST; dsDNA, one strand shown
# ELF4, sequence (Q99607 whole entry): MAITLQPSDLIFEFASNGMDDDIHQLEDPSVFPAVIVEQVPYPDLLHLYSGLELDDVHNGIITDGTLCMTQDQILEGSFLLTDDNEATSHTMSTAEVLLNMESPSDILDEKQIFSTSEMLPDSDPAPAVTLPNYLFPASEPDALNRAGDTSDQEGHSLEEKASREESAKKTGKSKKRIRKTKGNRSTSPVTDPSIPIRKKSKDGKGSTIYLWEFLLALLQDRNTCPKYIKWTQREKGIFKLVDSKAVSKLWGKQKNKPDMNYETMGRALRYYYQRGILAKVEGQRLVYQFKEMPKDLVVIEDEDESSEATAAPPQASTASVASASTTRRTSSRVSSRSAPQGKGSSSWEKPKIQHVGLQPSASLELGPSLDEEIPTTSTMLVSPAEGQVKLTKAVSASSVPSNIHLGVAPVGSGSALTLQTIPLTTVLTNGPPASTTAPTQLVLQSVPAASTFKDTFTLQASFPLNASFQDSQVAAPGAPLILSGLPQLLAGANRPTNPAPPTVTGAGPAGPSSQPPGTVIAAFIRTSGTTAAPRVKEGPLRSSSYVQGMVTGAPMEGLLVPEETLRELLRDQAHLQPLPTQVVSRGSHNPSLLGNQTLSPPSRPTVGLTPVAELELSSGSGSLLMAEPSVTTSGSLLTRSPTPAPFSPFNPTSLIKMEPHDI
# Procedure, shortened: as §1
# ELK4 = target: T9, ELK4 (Homo sapiens, UniProt P28324-2 1-405); conditions: protein: recombinant; tags: N-terminal GST; dsDNA, one strand shown
# T9 sequence: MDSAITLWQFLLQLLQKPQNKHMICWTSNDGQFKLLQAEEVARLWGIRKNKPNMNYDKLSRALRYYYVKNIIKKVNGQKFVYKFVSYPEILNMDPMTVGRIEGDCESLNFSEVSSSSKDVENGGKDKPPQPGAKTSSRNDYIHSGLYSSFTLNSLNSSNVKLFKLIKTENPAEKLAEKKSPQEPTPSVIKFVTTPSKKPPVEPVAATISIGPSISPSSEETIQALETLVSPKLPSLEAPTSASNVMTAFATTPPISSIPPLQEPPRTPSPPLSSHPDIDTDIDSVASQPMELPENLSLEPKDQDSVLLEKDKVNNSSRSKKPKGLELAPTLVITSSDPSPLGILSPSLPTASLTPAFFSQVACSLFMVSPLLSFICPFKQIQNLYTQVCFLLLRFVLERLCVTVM
# Procedure, shortened: as §1
# ETV2 = target: T10, ETV2 (Homo sapiens, UniProt O00321 1-342); conditions: protein: recombinant; tags: N-terminal GST; dsDNA, one strand shown
# T10 sequence: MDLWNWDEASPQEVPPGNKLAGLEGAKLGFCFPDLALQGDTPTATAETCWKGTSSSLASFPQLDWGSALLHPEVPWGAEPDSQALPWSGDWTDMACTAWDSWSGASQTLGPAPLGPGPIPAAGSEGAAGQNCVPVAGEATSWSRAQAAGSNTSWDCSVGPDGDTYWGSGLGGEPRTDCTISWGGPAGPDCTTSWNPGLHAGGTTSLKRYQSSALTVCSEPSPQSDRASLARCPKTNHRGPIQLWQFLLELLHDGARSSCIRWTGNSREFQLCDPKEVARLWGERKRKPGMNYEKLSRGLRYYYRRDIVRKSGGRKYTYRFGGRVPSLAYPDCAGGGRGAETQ
# Procedure, shortened: as §1
# ELF3 = target: T11, ELF3 (Homo sapiens, UniProt P78545 1-371); conditions: protein: recombinant; tags: N-terminal GST; dsDNA, one strand shown
# T11 sequence: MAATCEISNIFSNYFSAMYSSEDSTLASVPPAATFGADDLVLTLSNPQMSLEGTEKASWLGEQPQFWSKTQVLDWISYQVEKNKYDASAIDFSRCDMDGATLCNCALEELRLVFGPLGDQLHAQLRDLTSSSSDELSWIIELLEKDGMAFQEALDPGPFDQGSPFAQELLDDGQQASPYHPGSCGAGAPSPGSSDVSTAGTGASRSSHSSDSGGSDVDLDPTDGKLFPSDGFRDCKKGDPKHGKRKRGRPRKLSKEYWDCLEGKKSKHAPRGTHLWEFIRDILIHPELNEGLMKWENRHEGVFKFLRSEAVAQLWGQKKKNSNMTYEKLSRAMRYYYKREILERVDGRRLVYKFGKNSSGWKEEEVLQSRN
# Procedure, shortened: as §1
# CRX = CRX (Homo sapiens, UniProt O43186 1-299); conditions: protein: recombinant; tags: N-terminal GST; dsDNA, one strand shown
# CRX, sequence (O43186 whole entry): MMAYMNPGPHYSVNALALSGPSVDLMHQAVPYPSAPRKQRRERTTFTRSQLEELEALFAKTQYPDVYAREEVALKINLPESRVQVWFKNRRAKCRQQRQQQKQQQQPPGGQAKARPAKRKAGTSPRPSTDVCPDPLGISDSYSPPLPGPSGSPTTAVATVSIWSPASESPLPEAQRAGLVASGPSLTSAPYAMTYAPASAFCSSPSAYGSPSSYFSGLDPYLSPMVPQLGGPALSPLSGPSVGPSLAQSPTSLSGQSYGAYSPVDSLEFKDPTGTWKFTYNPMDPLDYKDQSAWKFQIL
# Procedure, shortened: as §1
# ETV1 = ETV1 (Homo sapiens, UniProt P50549 1-477); conditions: protein: recombinant; tags: N-terminal GST; dsDNA, one strand shown
# ETV1, sequence (P50549 whole entry): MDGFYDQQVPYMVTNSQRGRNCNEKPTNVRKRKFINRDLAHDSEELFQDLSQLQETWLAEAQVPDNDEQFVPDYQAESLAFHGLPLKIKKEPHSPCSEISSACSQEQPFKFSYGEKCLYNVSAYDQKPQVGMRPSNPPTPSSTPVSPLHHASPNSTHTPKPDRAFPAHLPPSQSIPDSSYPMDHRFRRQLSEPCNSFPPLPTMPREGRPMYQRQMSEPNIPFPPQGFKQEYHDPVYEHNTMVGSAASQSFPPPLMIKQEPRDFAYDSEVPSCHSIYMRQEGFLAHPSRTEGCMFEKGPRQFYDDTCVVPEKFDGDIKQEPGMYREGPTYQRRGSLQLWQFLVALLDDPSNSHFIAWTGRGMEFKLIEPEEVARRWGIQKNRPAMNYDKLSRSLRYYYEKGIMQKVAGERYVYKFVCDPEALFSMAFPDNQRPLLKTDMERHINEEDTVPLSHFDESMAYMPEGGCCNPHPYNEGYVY
# Procedure, shortened: as §1
sequence,measurement,setting,value
GCTTCG,binding signal,FLI1,"1.3 fold enrichment (6-mer frequency, TF over GST control)"
same,binding signal,ELK1,"1.46 fold enrichment (6-mer frequency, TF over GST control)"
same,binding signal,GABPA,"1.35 fold enrichment (6-mer frequency, TF over GST control)"
same,binding signal,ERG,"1.36 fold enrichment (6-mer frequency, TF over GST control)"
same,binding signal,ELF1,"1.32 fold enrichment (6-mer frequency, TF over GST control)"
same,binding signal,EHF,"1.26 fold enrichment (6-mer frequency, TF over GST control)"
same,binding signal,SPI1,"1.26 fold enrichment (6-mer frequency, TF over GST control)"
same,binding signal,SPIB,"1.3 fold enrichment (6-mer frequency, TF over GST control)"
same,binding signal,ELK3,"1.4 fold enrichment (6-mer frequency, TF over GST control)"
same,binding signal,FEV,"1.26 fold enrichment (6-mer frequency, TF over GST control)"
same,binding signal,ETV5,"1.29 fold enrichment (6-mer frequency, TF over GST control)"
same,binding signal,HSF1,"1.6 fold enrichment (6-mer frequency, TF over GST control)"
same,binding signal,SPIC,"1.17 fold enrichment (6-mer frequency, TF over GST control)"
same,binding signal,ELF4,"1.26 fold enrichment (6-mer frequency, TF over GST control)"
same,binding signal,ELK4,"1.38 fold enrichment (6-mer frequency, TF over GST control)"
same,binding signal,ETV2,"1.33 fold enrichment (6-mer frequency, TF over GST control)"
same,binding signal,ELF3,"1.47 fold enrichment (6-mer frequency, TF over GST control)"
same,binding signal,CRX,"1.25 fold enrichment (6-mer frequency, TF over GST control)"
same,binding signal,ETV1,"1.29 fold enrichment (6-mer frequency, TF over GST control)"

# From article PMC7862700, “An all-to-all approach to the identification of sequence-specific readers for epigenetic DNA modifications on cytosine”
